Measurements reported in PubChem BioAssay (NCATS).
Results filed as inconclusive are left out. Activity calls are given as the source filed them. Calls come from the whole dose curve; as a rule, active = well fitted cell-killing curve with a large enough effect; inconclusive = small, poorly fitted or top-dose-only effect, or effect the other way; inactive = no such curve, though single readings can be large or run the other way.

Assay: Quantitative High-Throughput drug screen in 47 multiple myeloma cell lines against the NCATS MIPE library collection: KMS12PE_JCRB cell viability assay (AID 1918972); note: nearly all actives have a fitted effect of over 30% in size
Details: KMS12PE myeloma viability, CellTiter-Glo ATP, 48 h; series mostly up to 45.8 µM; viability: at the top concentration
Source text: PI: Beverly A. Mock Ph.D.
Laboratory of Cancer Biology and Genetics,
Center for Cancer Research, National Cancer Institute,
National Institute of Health, Bethesda, Maryland
Drug resistance and disease progression are common in multiple myeloma (MM) patients, underscoring the need for new therapeutic combinations. […] We hypothesized that effective combinations would reduce MYC expression and enhance p16 activity. […] These preclinical data identify potentially useful drug combinations for evaluation in drug-resistant MM and reveal potential mechanisms of combined drug sensitivity.
Described herein is the primary MIPE qHTS used to cherrypick compounds. Validated compounds were then further tested for potential synergistic activiy.
[1] Peat TJ, Gaikwad SM, Dubois W, Gyabaah-Kessie N, Zhang S, Gorjifard S, Phyo Z, Andres M, Hughitt VK, Simpson RM, Miller MA, Girvin AT, Taylor A, Williams D, D'Antonio N, Zhang Y, Rajagopalan A, Flietner E, Wilson K, Zhang X, Shinn P, Klumpp-Thomas C, McKnight C, Itkin Z, Chen L, Kazandijian D, Zhang J, Michalowski AM, Simmons JK, Keats J, Thomas CJ, Mock BA. Drug combinations identified by high-throughput screening promote cell cycle transition and upregulate Smad pathways in myeloma. Cancer Lett. 2023 Aug 1;568:216284. doi: 10.1016/j.canlet.2023.216284. Epub 2023 Jun 24. PMID: 37356470; PMCID: PMC10408729.
SEQUENCE No. (e.g., 1, 2, 3, etc.); […] (e.g., Cells, Incubation, Reagent, etc.); VALUE and DESCRIPTION.
1; Cells; 5 uL; white, solid bottom 1536-well Greiner assay plate.
2; Compounds; 23 nL; Kalypsis pin tool (Wako USA) equipped with a 1536-well pin head to transfer to the assay plates.
3; Incubation; 48 hours; 37C incubation.
4; Reagent;5uL; CellTiter Glo (Promega).
5; Detector; 425V; Luminescence; Viewlux PerkinElmer.
NOTES (numbers refer to Sequence numbers above)
1. The cell-based screening methods employed in this study were like those previously published. Briefly, the corresponding myeloma cell lines were screened in 1,536-well plates with 500 cells, 5-uL per well for inhibition of cell viability (assessed by measuring ATP levels with CellTiterGlo).
2. NCATS MIPE 4.0 library of approved and investigational drugs were added using the Kalypsis pin tool. Wells treated with DMSO only for 100% viability and media only wells for 0% viability were used as controls.
3. The assay plates were covered and incubated for 48 hours in a 37C, 5% CO2 incubator with controlled humidity.
4. After 48 hours, CellTilter-GloTM luminescent substrate mix (Promega) reagent was added to the assay plate and plates we incubated for 5 min at room temperature.
5. Signal was measured as median relative luminescence units on a ViewLux (PerkinElmer) multiplate reader.
[1] Heske CM, Davis MI, Baumgart JT, Wilson K, Gormally MV, Chen L, Zhang X, Ceribelli M, Duveau DY, Guha R, Ferrer M, Arnaldez FI, Ji J, Tran HL, Zhang Y, Mendoza A, Helman LJ, Thomas CJ. Matrix Screen Identifies Synergistic Combination of PARP Inhibitors and Nicotinamide Phosphoribosyltransferase (NAMPT) Inhibitors in Ewing Sarcoma. Clin Cancer Res. 2017 Dec 1;23(23):7301-7311. doi: 10.1158/1078-0432.CCR-17-1121. Epub 2017 Sep 12. PMID: 28899971; PMCID: PMC6636827.
Potency is the fitted concentration of half-maximal effect.

Compound	Potency	viability
Cc1ccc(S(=O)(=O)Nc2cc(Cl)ccc2C(=O)Nc2nc(-c3ccccc3)cs2)cc1	2640 nM (active)	–
CCOc1ccccc1OCCNC(C)Cc1ccc(OC)c(S(N)(=O)=O)c1 (stereo not given)	–	88.9% (inactive)
Cc1cn2c(-c3cn[nH]c3)cnc2c(Nc2ccc(C(=O)N3CCNCC3)cc2F)n1	5260 nM (active)	–
COc1cc(=C2C=c3ccccc3=N2)[nH]c1=Cc1[nH]c(C)cc1C	20900 nM (active)	–
Cc1[nH]c2ccccc2c1CCNCc1ccc(C=CC(=O)NO)cc1	52.6 nM (active)	–
C[C@@H]1CN(CC(=O)Nc2ccc3c(c2)Cc2cccc(-c4cc(=O)cc(N5CCOCC5)o4)c2S3)C[C@H](C)O1	13200 nM (active)	–
O=C(O)Cn1nnc(-c2cc(N3CCC(Oc4cc(F)ccc4Br)CC3)no2)n1	–	82.8% (inactive)
COc1cc2nccc(Oc3ccc(NC(=O)C4(C(=O)Nc5ccc(F)cc5)CC4)cc3)c2cc1OC	7430 nM (active)	–
Nc1ccn([C@@H]2O[C@H](CO)[C@H](O)C2(F)F)c(=O)n1	74.3 nM (active)	–
O=C(O)c1ccc2cc(-c3ccc(O)c(C45CC6CC(CC(C6)C4)C5)c3)ccc2c1	526 nM (active)	–
C=CC(=O)Nc1cccc(Oc2nc(Nc3ccc(N4CCN(C)CC4)cc3)ncc2Cl)c1	1870 nM (active)	–
Cn1c(=O)n(-c2ccc(C(C)(C)C#N)cc2)c2c3cc(-c4cnc5ccccc5c4)ccc3ncc21	52.6 nM (active)	–
C=CC(=O)Nc1cc2c(Nc3ccc(F)c(Cl)c3)ncnc2cc1C#CC(C)(C)N1CCN(C)CC1	833 nM (active)	–
COc1cccc(Nc2c(C(N)=O)cnc3c(C)cc(S(=O)(=O)c4cccc(C(=O)N(C)C)c4)cc23)c1	12900 nM (active)	–
NCC(=O)Nc1ccc(-n2nc(C(F)(F)F)cc2-c2ccc3c(ccc4ccccc43)c2)cc1	526 nM (active)	–
COc1ccc(-c2cc3c(C)nc(N)nc3n(C3CCC(OCCO)CC3)c2=O)cn1 (stereo not given)	372 nM (active)	–
CCn1cc(-c2ccnc3[nH]c(-c4cccc(CN(C)C)c4)cc23)c(-c2ccc(NC(=O)N(C)C)cc2)n1	5260 nM (active)	–
CN(C)c1nc(Cc2ccc(NC(=O)c3ccc4ccccc4c3)cc2)nc(Cl)c1CC(=O)O	16600 nM (active)	–
C1Cc2[nH]nc(-c3nn[nH]n3)c2C1	–	107% (inactive)
Cc1ccc(-c2ncn(-c3ccc(Nc4nccc(-c5cccc(N6CCOCC6)c5)n4)cc3)n2)cn1	59 nM (active)	–

Compound	Potency	viability
CC(C)(C)c1cnc(CSc2cnc(NC(=O)C3CCNCC3)s2)o1	526 nM (active)	–
COc1cc2c(Oc3ccc4[nH]c(C)cc4c3F)ncnc2cc1OCCCN1CCCC1	2640 nM (active)	–
COc1ccc(-n2nc(C(N)=O)c3c2C(=O)N(c2ccc(N4CCCCC4=O)cc2)CC3)cc1	–	132% (inactive)
CC(C)(C)OC(=O)Nc1ccc(-c2cc(C(=O)NCCCCCCC(=O)NO)no2)cc1	935 nM (active)	–
O=C(O)CO.[NH2-].[NH2-].[Pt+2]	–	126% (inactive)
O=C(O)[C@H](Cc1c[nH]c2ccccc12)N1C(=O)c2ccccc2C1=O	–	104% [at 92.2 µM] (inactive)
CC[C@H](CO)Nc1nc(NCc2ccccc2)c2ncn(C(C)C)c2n1	–	91.9% (inactive)
O=C(Nc1cc(C(F)(F)F)cc(C(F)(F)F)c1)c1cc(Cl)ccc1O	526 nM (active)	–
C#Cc1cccc(Nc2ncnc3cc(OC)c(OCCCCCCC(=O)NO)cc23)c1	148 nM (active)	–
Cc1ccc(NC(=O)C2(c3ccc4c(c3)OC(F)(F)O4)CC2)nc1-c1cccc(C(=O)O)c1	41.8 nM (active)	–
O=C(C=Cc1cccc(S(=O)(=O)Nc2ccccc2)c1)NO	1360 nM (active)	–
Cc1cc(Nc2cc(NC(=O)c3c(Cl)cccc3Cl)ccn2)nc(N)n1	166 nM (active)	–
COc1cc(C(C)C)c2c(c1)S(=O)(=O)N(COc1cc(=O)n3cccc(OCCN4CCCCC4)c3n1)C2=O	23500 nM (active)	–
Cn1cc(-c2ccncc2)c(-c2ccc(OCc3ccc4ccccc4n3)cc2)n1	5900 nM (active)	–
CN1CCC(CNc2ccc3ncc(-c4cccc(OC(F)(F)F)c4)n3n2)CC1	7430 nM (active)	–
CC(C)CC(=O)Nc1n[nH]c2c1CN(C(=O)C1CCN(C)CC1)C2(C)C	2350 nM (active)	–
CC1(C)CC(=O)c2c(C(F)(F)F)nn(-c3ccc(C(N)=O)c(NC4CCC(OC(=O)CN)CC4)c3)c2C1 (stereo not given)	132 nM (active)	–
COc1c(OCCCN2CCOCC2)ccc2c3n(c(=NC(=O)c4cnc(N)nc4)nc12)CCN3	72.4 nM (active)	–
COC(=O)[C@]12CCC(C)(C)C[C@@H]1[C@@H]1C(=O)C=C3[C@@]4(C)C=C(C#N)C(=O)C(C)(C)[C@@H]4CC[C@@]3(C)[C@]1(C)CC2	662 nM (active)	–
Cc1cc(Nc2nc(N[C@@H](C)c3ccc(F)cc3)c(C#N)cc2F)n[nH]1	935 nM (active)	–
